Screening data deposited in PubChem by National Center for Advancing Translational Sciences (NCATS).
aGal spleen mod: qHTS Assay for Inhibitors and Activators of Human alpha-Galactosidase From Spleen Homogenate; human spleen homogenate, 4MU-alpha-Gal fluorescence, 40 min; 240,000 compounds, 0.008% hits; Alpha-galactosidase A (Homo sapiens), P06280; Potency, µM (titrated, usually from 80 µM), for inactives: top-dose activity change, negative = inhibition, most hits filed as inhibitors; AID 2107, 2009;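 note: potency is the fitted concentration of half-maximal effect; 0% = enzyme with vehicle and -100% = no enzyme basal signal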
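Fluorogenic readout (Ex 365/Em 440 nm) of 4-methylumbelliferone released from 1 mM 4-MU-alpha-galactoside by spleen homogenate, 40 min at 37C, pH 5.0. Data normalized to no-enzyme and enzyme controls; Hill-equation AC50 from compound titrations.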
GAA spleen mod: qHTS Assay for Inhibitors and Activators of Human alpha-Glucosidase From Spleen Homogenate. Potency, µM (doses to about 79.9 µM), for inactives: at the top dose activity change, negative = inhibition, most hits filed as inhibitors. Lysosomal alpha-glucosidase (Homo sapiens), P10253. human spleen homogenate, 4-MU-alpha-glucoside fluorescence. 240,000 compounds, 0.006% hits. AID 2112, 2009;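 note: potency is the fitted concentration of half-maximal effect; 0% = enzyme with vehicle and -100% = no enzyme basal signal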
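AC50 values come from Hill-equation fits of concentration-response data, normalized to no-enzyme and full-activity controls. Enzyme source: 1 ug human spleen homogenate; 1 mM fluorogenic 4-MU glucoside, pH 5.0 citrate buffer, 37 C, 40 min.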
N370S GC: qHTS Assay for Inhibitors and Activators of N370S glucocerebrosidase as a Potential Chaperone Treatment of Gaucher Disease; Lysosomal acid glucosylceramidase (Homo sapiens), P04062; 330,000 compounds, 0.092% hits; AID 2101, 2009; N370S GC spleen homogenate, 4MU-glucoside fluorescence; Potency, µM (top dose mostly 59.4 µM), inactives show at the highest dose activity change, negative = inhibition, actives largely listed as inhibitors;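 note: potency is the fitted concentration of half-maximal effect; 0% = full enzyme activity and -100% = no enzyme basal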
GAA inhib: qHTS Assay for Inhibitors of Human alpha-Glucosidase as a Potential Chaperone Treatment of Pompe Disease; Potency, µM (highest dose often 76.9 µM), for inactives: at the top dose activity change, negative = inhibition, actives largely listed as inhibitors; AID 1466, 2008; purified human GAA, 4-MU-alpha-glucoside fluorescence; 200,000 compounds, 0.005% hits;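 note: potency is the fitted concentration of half-maximal effect; plate controls were uninhibited enzyme wells for no effect and no-enzyme background for full effect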
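Fluorescence at Ex 365/Em 440 nm from 4-methylumbelliferone reported enzyme activity after 20 min at room temperature. Reactions used 4 nM enzyme and 400 uM substrate at pH 5.0; curves fitted with the Hill equation.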
GAA glycogen: qHTS Assay for Inhibitors and Activators of Human alpha-Glucosidase Cleavage of Glycogen; Lysosomal alpha-glucosidase (Homo sapiens), P10253; recombinant GAA, glycogen substrate, Amplex Red glucose oxidase fluorescence; Potency, µM (doses to about 76.4 µM), for inactives: at the top dose activity change, negative = inhibition, actives largely listed as inhibitors; 300,000 compounds, 0.38% hits;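 note: potency is the fitted concentration of half-maximal effect; 0% = full enzyme reaction and -100% = no-enzyme basal signal; the screen sought inhibitors and activators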
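Recombinant human enzyme (4 nM); glycogen substrate; 37 C, 40 min, pH 5.0. Readout: coupled glucose oxidase/Amplex Red fluorescence.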
GLA inh pH 4.5: qHTS Assay for Inhibitors of Human alpha-Galactosidase at pH 4.5 | Alpha-galactosidase A (Homo sapiens), P06280 | purified enzyme, 4-MU-alpha-Gal fluorescence, pH 4.5 | activity change, negative = inhibition, % at 105 µM | 230,000 tested, under 10 active | AID 1467, 2008;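 note: 0% = full activity with enzyme and -100% = basal without enzyme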
Target sequence (P06280 whole entry, looked up): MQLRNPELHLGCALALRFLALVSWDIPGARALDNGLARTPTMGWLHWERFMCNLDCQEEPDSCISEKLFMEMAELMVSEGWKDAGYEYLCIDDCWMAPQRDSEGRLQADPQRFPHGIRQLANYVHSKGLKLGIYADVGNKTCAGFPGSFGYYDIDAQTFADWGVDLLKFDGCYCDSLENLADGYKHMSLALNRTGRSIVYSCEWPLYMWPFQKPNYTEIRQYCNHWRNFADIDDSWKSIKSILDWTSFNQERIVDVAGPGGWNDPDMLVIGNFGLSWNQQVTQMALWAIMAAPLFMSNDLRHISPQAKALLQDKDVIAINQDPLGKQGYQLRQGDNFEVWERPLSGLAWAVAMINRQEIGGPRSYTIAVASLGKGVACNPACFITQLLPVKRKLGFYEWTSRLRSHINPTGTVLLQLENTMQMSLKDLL
* hit, by the source's call; ? = inconclusive; nt = not tested or not shown; [ ] = dose if it differs, or a comment. Sampled rows, rich in hits. Any-hit rate of the full collection: about 0.43%. Calls come from the whole dose curve; as a rule, active = well fitted curve in the direction sought with a large enough effect; inconclusive = small, poorly fitted or top-dose-only effect, or another doubt; inactive = no such curve, though single readings can be large; an effect the other way counts as inactive or inconclusive.

SMILES	aGal spleen mod	GAA spleen mod	N370S GC	GAA inhib	GAA glycogen	GLA inh pH 4.5
Fc1ccc(Nc2nc(-c3ccoc3)nc3ccccc23)cc1	4%	5%	16µM*	nt	nt	nt
CC[C@H](C)[C@H](NC(=O)[C@H](Cc1ccc(O)cc1)NC(=O)[C@H](Cc1cnc[nH]1)NC(=O)[C@H](CCCNC(=N)N)NC(=O)[C@H](CC(C)C)NC(=O)[C@H](C)NC(=O)[C@H](CO)NC(=O)[C@H](Cc1ccc(O)cc1)NC(=O)[C@H](Cc1ccc(O)cc1)NC(=O)[C@H](CCCNC(=N)N)NC(=O)[C@H](C)NC(=O)[C@H](CCSC)NC(=O)[C@H](CC(=O)O)NC(=O)[C@H](CCC(=O)O)NC(=O)[C@H](C)NC(=O)[C@@H]1CCCN1)C(=O)N[C@@H](CC(N)=O)C(=O)N[C@@H](CC(C)C)C(=O)N[C@H](C(=O)N[C@H](C(=O)N[C@@H](CCCNC(=N)N)C(=O)N[C@@H](CCC(N)=O)C(=O)N[C@@H](CCCNC(=N)N)C(=O)N[C@@H](Cc1ccc(O)cc1)C(N)=O)[C@@H](C)O)[C@@H](C)CC	6%	-3%	-4%	nt	nt	nt
CCCCCCCCCCCCCCCCOC[C@H](COP(=O)([O-])OCC[N+](C)(C)C)OC(=O)CCCCCCCC(=O)O	-11%	-7%	-7%	nt	nt	nt
Cc1cc(OCC(=O)N(Cc2ccc(N(C)C)cc2)CC2CCCO2)ccc1Cl (centres undefined)	nt	nt	nt	nt	-12%[76.3 µM]	nt
Cc1cccc(Nc2c(-c3ccc(N4CCOCC4)cc3)nc3ncccn23)c1	-1%	-3%	9%	4%	35µM*	6
O=C1CC(Nc2ccc(N3CCOCC3)cc2)C(=O)N1C1CCCCC1 (centres undefined)	9%	-1%	-4%	0%	13µM*	1
CCCCC/C=C\C/C=C\C/C=C\C/C=C\CCCCCC(=O)NCCCC(=O)O	-19%	-8%	-3%	nt	nt	-9
c1coc(-c2ccc3ncnc(NCc4cccs4)c3c2)c1	nt	nt	3%	nt	nt	nt
c1ccc(CNc2nc(-c3ccoc3)nc3ccccc23)cc1	-2%	2%	?	nt	nt	nt
Cc1ccc(C)c(NC(=S)NNC(=O)c2ccco2)c1	9%	0%	-5%	0%	22µM*	-9
N#Cc1cccc(-c2nccc(-n3ccnc3)n2)c1	5%	-3%	-11%	nt	nt	nt
CCC(C)NC(=O)CN(c1cc(C)cc(C)c1)S(=O)(=O)c1c(C)[nH]c(=O)[nH]c1=O (centres undefined)	-6%	-2%	10µM*	nt	7%	-10
Cc1ccc(Nc2c(-c3ccc(C)o3)nc3cnccn23)cc1	3%	5%	0%	-2%	-17%	-2
CC1CCc2c(nc3ncnn3c2N2CCN(c3ccccc3F)CC2)C1 (centres undefined)	?	-5%	-3%	-3%	1%	-3
CCOC(=O)c1c(N)sc2c1CCCC2	4%	-8%	-2%	2%	35µM*	2
Cc1nn2cc(-c3ccc(OC(C)C)cc3)nc2s1	nt	nt	nt	nt	9%[76.3 µM]	nt
N=c1c2c(-c3ccccc3)c(-c3ccccc3)n(Cc3ccccc3)c2ncn1CCCn1ccnc1	1%	-2%	2.2µM*	?	2%	-31
OCC1OC(/C=C\c2ccccc2)C=CC1Oc1ccc2c(c1)OCO2 (centres undefined)	3%[17.5 µM]	1%[17.4 µM]	-1%[12.8 µM]	nt	nt	nt
CCOC(=O)CNc1c(-c2ccc(Cl)cc2)nc2cnccn12	3%	1%	2%	?	40µM*	3
C=C(C)/C=N/NC(=S)Nc1ccc(S(=O)(=O)N2CCOCC2)cc1	3%	12%	-7%	nt	25µM*	-2
COc1ccc(N2CCN(CC(=O)NC(=O)NCc3ccco3)CC2)cc1	-6%	-3%	5%	2%	-2%	-11
CC(=O)c1cccc(NC(=O)c2noc3c2CSc2ccccc2-3)c1	nt	nt	nt	nt	12%[76.3 µM]	nt
Cc1c(NC(=O)C(=O)/C=C(\O)c2ccc(Cl)cc2)c(=O)n(-c2ccccc2)n1C	6%	4%	6%	-3%	?	2
COC(=O)C[C@H](NC(=O)[C@H](C)NC(=O)[C@@H](NC(=O)OCc1ccccc1)C(C)C)C(=O)CF	-2%	-3%	9%	nt	nt	nt
CC(C)CO/N=C1/C[C@@H](O)[C@@H](O)[C@@H]2[C@@H]3C(=O)N(C(C)(C)C)C(=O)[C@H]3CC[C@H]12	7%[17.5 µM]	3%[17.4 µM]	1%[12.8 µM]	nt	nt	nt
SMILES	aGal spleen mod	GAA spleen mod	N370S GC	GAA inhib	GAA glycogen	GLA inh pH 4.5
CCOC(=O)c1[nH]c2ccccc2c1NC(=S)Nc1ccccc1C	9%	-3%	3%	-8%	14µM*	1
Clc1ccccc1-c1nccc(NCc2ccccc2)n1	0%	3%	3.5µM*	nt	nt	nt
COc1ccc(OC)c(Cc2nnc(CCC(=O)NCc3ccc(C)s3)o2)c1	-3%	-3%	7%	3%	10µM*	3
Cc1noc(C)c1S(=O)(=O)N(CC(=O)NC1CCC(C)CC1)c1ccc(C(C)C)cc1 (centres undefined)	nt	nt	4%	nt	nt	nt
c1ccc(C2[C@H]3CN(CC4CCCCC4)[C@H](c4ccccc4)C34CC2(c2cccnc2)C4)cc1 (some centres undefined)	3%	1%	14µM*	nt	-1%	2
O=C(O)CC1=C(O)C(=O)N(c2ccccc2)C1c1ccccc1 (centres undefined)	0%	-14%	0%	-12%	?	-8
CSc1ccc(-c2nc3cnccn3c2Nc2ccc3c(c2)OCO3)cc1	-4%	-4%	-1%	-28%	22µM*	-26
CCOC(=O)C1=C(c2ccccc2)N(C)C(=O)NC1c1ccc(O)c(OC)c1 (centres undefined)	5%	4%	3%	-5%	?	-4
Cc1cccc2cc(-c3nc4c(C)cccn4c3NCc3ccco3)c(=O)[nH]c12	-4%	-3%	-7%	-5%	19%	-4
COc1cc(C2C(C#N)=C(N)Oc3n[nH]c(-c4cccs4)c32)cc(OC)c1O (centres undefined)	8%	8%	-2%	nt	18µM*	-1
CC(=O)c1cc2c(O)c(O)ccc2o1	2%	-7%	-7%	0%	31µM*	2
COC(=O)c1cc(NS(=O)(=O)c2cccc(Cl)c2)ccc1N1CCOCC1	9%	10%	2%	nt	2%	-4
CCOC(=O)C1=C(c2ccccc2)Nc2c(c(=O)n(C)c(=O)n2C)C1c1ccc(O)c(OC)c1 (centres undefined)	6%	1%	-10%	-1%	32µM*	-16
C/C(=N\Nc1ccc(C(=O)O)cc1)c1ccc2c(c1)Nc1ccccc1S2	-10%	3%	-8%	nt	11µM*	-10
Cc1ccc(NS(=O)(=O)c2ccc(C(=O)N3CCOCC3)cc2)cc1	nt	nt	1%	nt	nt	nt
O=C1CC(N2CCN(c3ccccc3O)CC2)C(=O)N1Cc1ccccc1 (centres undefined)	-4%	-4%	9%	-2%	3.1µM*	0
